Gli-Sufu block: blocks Gli-Sufu signaling in a luciferase reporter; Sufu-KO-LIGHT fibroblasts, Gli luciferase reporter luminescence; inhibition, % at 5 µM; 0.74% of 340,000 active;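 active = inhibition above about 55%, limit read from the data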
NR3A LBD binder: modulates the human NR3A ligand-binding domain; 2.5% of 340,000 active; NR3A LBD differential scanning fluorimetry, Tm shift; 0% = protein alone, 100% = glycine-bound protein; AID 1259313; Tm shift relative to glycine control, % at 25 µM;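 active = melting temperature shift of at least 10% of the positive control shift, at one fixed dose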
Mdm2 MdmX PPI: inhibitors of human Mdm2/MdmX interaction | 3% of 330,000 active | AID 485346 | SaOS-2 split-luciferase Mdm2/MdmX complementation, luminescence | inhibition, % at 8 µM | O15151+Q00987;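 active = inhibition of at least 50% at 8 µM in the primary screen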
CSC inhib: cancer stem cell inhibition. cancer stem cell-like cells viability, luminescence. AID 2717. 1.1% of 300,000 active. inhibition, % at 7.5 µM; in the data active = inhibition above about 75%; tested in HMLE shEcad cells
MPTP inh: permeability transition pore inhibition. AID 602449. inhibition, % at 10 µM. 1.4% of 360,000 active. isolated mouse mitochondria, Ca2+ swelling absorbance, 30 min;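 active = inhibition of 50% or more, scaled per plate between neutral and stimulator controls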
Beta cell apopt: blocks beta cell apoptosis. INS-1E cytokine-induced death, ATP luminescence, 48 h; percent of positive-control rescue, neutral wells zero. 0.8% of 300,000 active. protection from apoptosis, % (concentration not given with the values);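 active = Every replicate reaches about 75%, or at least half do and their mean reaches it too, limit read from the data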;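 note: higher means more ATP so stronger rescue from cytokine killing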
Mdm2-MdmX conf: human Mdm2/MdmX binding inhibition, confirmed | shares compounds with Mdm2 MdmX PPI | luminescent assay | inhibition, % at 8 µM | 55% of 10,000 active; in the data active = inhibition above about 40%
FLuc counter: counter-screen for Mdm2/MdmX inhibitors: full-length luciferase; 77% of 6,200 active; inhibition, % at 8 µM; shares compounds with Mdm2 MdmX PPI; SaOS-2 full-length luciferase counterscreen, luminescence;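 active = mean inhibition at 8 µM reaching about 37%, which flags the compound as non-specific, limit read from the data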;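 note: p53-null SaOS-2 cells with luciferase driven by a doxycycline-inducible promoter; compound on cells about two nights before reading with doxycycline added after day one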
Each line names hits and unclear results; the compound was inactive in the other large screens (follow-up assays come after a bar, where shown). Compounds with a hit are over-represented: about 6.6% of the library has one in this group of screens.

CCc1ccc(C(=O)CCC(=O)Nc2cccc(S(=O)(=O)N3CCCCC3)c2)cc1	none (no result: CSC inhib, Beta cell apopt)
COc1ccccc1C(=O)Nc1nc2ccccc2[nH]1	Gli-Sufu block 74.8, Mdm2 MdmX PPI 98.4, CSC inhib 95.2, Beta cell apopt 92.6 | Mdm2-MdmX conf 95.2 | FLuc counter inactive
CNC(=O)CN(c1ccc(OC)cc1)S(=O)(=O)c1ccc(F)cc1	none
COC(=O)c1c(C)oc2ccc(N(C(=O)Oc3ccccc3)S(=O)(=O)c3ccc(Cl)c([N+](=O)[O-])c3)cc12	Mdm2 MdmX PPI 96 | Mdm2-MdmX conf inactive
O=C(Nc1c(C(=O)N2CCCCC2)cnn1-c1ccccc1)c1ccccc1F	none
COc1ccc(/C(N)=N/OC(=O)CCCN2C(=O)c3ccccc3C2=O)cc1OC	none
CCc1nccn1C(=O)c1cnn2c(C(F)F)cc(-c3ccc(C)cc3)nc12	Mdm2 MdmX PPI 60.7 | Mdm2-MdmX conf inactive
CCOC(=O)C1=C(C)NC(SC)=C(C#N)C1CC(C)C (stereo not given)	Mdm2 MdmX PPI 55 | Mdm2-MdmX conf 62 | FLuc counter 66
COc1ccc(-n2cc(-c3ccccc3)c3c(N4CCN(CCO)CC4)ncnc32)cc1	Mdm2 MdmX PPI 51 | Mdm2-MdmX conf inactive
Cc1cc(C(=O)N2CC=C(c3ccccc3)CC2)c2ccccc2n1	Mdm2 MdmX PPI 55 | Mdm2-MdmX conf 74 | FLuc counter 65
COc1cc(OC)cc(C(=O)NNC(=O)CCc2ccccc2)c1	none
COC(=O)c1c(-c2ccc(C)cc2)csc1NC(=O)c1c(-c2ccccc2)noc1C	Mdm2 MdmX PPI 79.0 (no result: Gli-Sufu block, NR3A LBD binder, MPTP inh, Beta cell apopt) | Mdm2-MdmX conf 80.1 | FLuc counter 38.9
CCOC(=O)c1nc2sc(C)c(C)c2c(=O)[nH]1	none
COc1ccc(-c2nn(-c3ccccc3)cc2C(=O)O)cc1N	none
CCOc1cccc(/C=N/Nc2ccc(S(=O)(=O)N(CC)CC)cn2)c1O	Gli-Sufu block 90, Mdm2 MdmX PPI 81, CSC inhib 117, Beta cell apopt 117 | Mdm2-MdmX conf 85 | FLuc counter 55
Cc1ccc(NC2=C/C(=N\S(=O)(=O)c3cccs3)c3ccccc3C2=O)c(C)c1	Gli-Sufu block 65, Mdm2 MdmX PPI 84, Beta cell apopt 114 | Mdm2-MdmX conf 100 | FLuc counter 52
Cc1cccc(C)c1NC(=O)CNC(=O)C(Cc1ccccc1)NC(=O)c1ccccc1 (stereo not given)	none
COC(=O)[C@@H](CC(C)C)N(Cc1ccccc1)S(=O)(=O)N(Cc1ccccc1)[C@@H](CC(C)C)C(=O)OC	none
Cc1cccc(OCCOC(=O)c2c(-c3ccccc3)noc2C)c1	Mdm2 MdmX PPI 54.7 (no result: CSC inhib) | Mdm2-MdmX conf inactive
COc1ccc(-c2nc(-c3ccc(Br)o3)no2)cc1	none
O=C1C=C(c2ccccc2)C[C@H](c2cccs2)[C@H]1n1nnc([N+](=O)[O-])n1	Mdm2 MdmX PPI 71 (no result: CSC inhib) | Mdm2-MdmX conf 57 | FLuc counter 60
O=C1/C(=C/c2ccccc2)SC(=S)N1CC(=O)N1CCCCC1c1cccnc1 (stereo not given)	Mdm2 MdmX PPI 85 | Mdm2-MdmX conf inactive | FLuc counter inactive
O=C(Cn1c(=S)[nH]c2ncccc2c1=O)NCCc1ccccc1	none (no result: Gli-Sufu block, NR3A LBD binder, MPTP inh)
COc1ccc(-c2cc(C(=O)N3CC4(C)CC3CC(C)(C)C4)no2)cc1 (stereo not given)	CSC inhib inconclusive
COc1ccc(/C=C2\SC(=S)N(CCCC(=O)Nc3ccccn3)C2=O)cc1OC	Mdm2 MdmX PPI 62.9 | Mdm2-MdmX conf 51.8 | FLuc counter 75.9
Cc1ccc(C(=O)N/C(=C\c2ccc(-c3cc(Cl)ccc3Cl)o2)C(=O)NCc2cccnc2)cc1	none
C[C@@H]1CN([C@@H](C)CO)C(=O)c2cc(Br)cnc2O[C@H]1CN(C)C(=O)Nc1ccccc1	none (no result: Gli-Sufu block, NR3A LBD binder, Mdm2 MdmX PPI, CSC inhib, Beta cell apopt)
COc1ccc(C(NC(=O)CC(C)C)c2c(O)ccc3ccccc23)cc1 (stereo not given)	none
CCC(C)Nc1nc(N)c([N+](=O)[O-])c(Nc2cc(OC)ccc2OC)n1 (stereo not given)	Mdm2 MdmX PPI 69 | Mdm2-MdmX conf inactive
Cc1cc(N/N=C/c2c[nH]c3ccccc23)c2ccccc2n1	none
COc1cccc(C2CC(c3c(-c4ccccc4)c4cc(Cl)ccc4[nH]c3=O)=NN2S(C)(=O)=O)c1OC (stereo not given)	Mdm2 MdmX PPI 50 | Mdm2-MdmX conf inactive | FLuc counter 69

Source: PubChem BioAssay (several laboratories)
